Bead autofluor – counter-screen for toxin protease inhibitors: compound fluorescence; compound autofluorescence counterscreen, microsphere flow cytometry; active compounds read high; fluorescence intensity (test concentration not listed); 360,000 compounds, 3.1% hits; in the data active = fluorescence intensity above about 16000; inconclusive = no clear call, values can overlap the other calls
Anthrax LF prot – blocks Bacillus anthracis lethal factor protease; multiplex microsphere protease cleavage assay, LF; inhibition, % at 10 µM; 360,000 compounds, 0.12% hits; AID 588501; note: plate controls were buffer without enzyme for full effect and enzyme alone for no effect
Target sequence (P15917 whole entry, looked up): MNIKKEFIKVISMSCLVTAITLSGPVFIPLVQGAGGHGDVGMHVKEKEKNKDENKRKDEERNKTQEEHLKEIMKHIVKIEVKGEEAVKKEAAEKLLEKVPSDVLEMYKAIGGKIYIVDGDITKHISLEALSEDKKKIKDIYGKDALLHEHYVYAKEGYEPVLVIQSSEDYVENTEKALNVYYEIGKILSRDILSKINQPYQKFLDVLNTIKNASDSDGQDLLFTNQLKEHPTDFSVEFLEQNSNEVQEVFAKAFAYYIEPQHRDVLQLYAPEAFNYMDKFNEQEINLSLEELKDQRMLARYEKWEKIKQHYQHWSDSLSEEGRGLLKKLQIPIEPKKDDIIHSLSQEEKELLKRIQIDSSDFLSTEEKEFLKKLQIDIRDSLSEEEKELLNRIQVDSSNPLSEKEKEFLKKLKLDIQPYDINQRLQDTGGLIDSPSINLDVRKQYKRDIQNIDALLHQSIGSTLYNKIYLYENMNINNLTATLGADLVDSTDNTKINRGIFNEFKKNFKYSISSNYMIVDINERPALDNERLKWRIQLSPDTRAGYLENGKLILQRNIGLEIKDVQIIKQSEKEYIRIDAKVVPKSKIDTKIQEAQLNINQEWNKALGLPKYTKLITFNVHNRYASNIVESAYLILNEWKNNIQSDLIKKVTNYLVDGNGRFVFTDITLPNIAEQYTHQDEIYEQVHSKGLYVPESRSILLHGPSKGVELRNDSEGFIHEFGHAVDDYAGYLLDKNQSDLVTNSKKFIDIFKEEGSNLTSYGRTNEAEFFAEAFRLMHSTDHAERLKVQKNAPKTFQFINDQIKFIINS
BoNT-A LC inh2 – inhibitors of Botulinum neurotoxin A light chain protease; multiplex microsphere protease substrate cleavage, flow cytometry; inhibition, % at 10 µM; 360,000 compounds, 0.17% hits; AID 588499; note: plate controls were buffer without enzyme for full effect and enzyme alone for no effect
BoNT F protease – inhibitors of Botulinum neurotoxin F light chain protease; Multiplex microsphere protease cleavage assay, flow cytometry; inhibition, % at 10 µM; 360,000 compounds, 0.22% hits; AID 588497; in the data active = inhibition above about 35%, passing the limit was not always enough; inconclusive = no clear call, values can overlap the other calls; note: plate controls were buffer without enzyme for full effect and enzyme alone for no effect
Vc quorum ag – quorum light induction in luxS cqsA deficient V. cholerae | activation, % at 18.7 µM | V. cholerae BH1578 lux reporter, luminescence, 6 h | 350,000 compounds, 0.16% hits; in the data active = activation mostly above about 9.7%, no sharp cut-off; inconclusive = no clear call, values can overlap the other calls; inactive = mostly below about 3.7%
Starred values were filed as active, the others as inactive; i = inactive; ? = inconclusive; nt = not tested or not shown; ! = not confirmed by another sample. Shown are actives, neighbours in structure and some others; about 3.5% of the full set was active somewhere. Cut-off read from the data, not from the text of the source, unless noted: active = inhibition above about 30%; inconclusive = no clear call, values can overlap the other calls; inactive = below that.

SMILES | Bead autofluor | Anthrax LF prot | BoNT-A LC inh2 | BoNT F protease | Vc quorum ag
O=C(CSc1ncccc1-c1nc2ccccc2[nH]1)NCc1ccco1 | 10742 | 2.4 | 2.6 | -10.5 | -0.2
CC(=O)Nc1ccc(S(=O)(=O)NC2(C(F)(F)F)NC(=O)N(c3ccc(C)cc3)C2=O)cc1 (stereo unspecified) | 4616 | -1.9 | 0.6 | -4.2 | i
O=C(/C=C/c1cccc(Cl)c1)Nc1ccncc1 | 21112* | -2.9 | -1.5 | -1.6 | -6.2
COC(=O)NC1CSCC1OC(=O)CN1C(=O)c2ccccc2C1=O (stereo unspecified) | 20984* | -1.4 | -1.9 | -2.5 | -0.2
CCSc1nnc(-c2ccc(S(=O)(=O)NCc3cccs3)cc2)o1 | 20964* | -1.8 | -0.9 | -3.7 | i
O=C(CN1C(=O)NC2(CCCCCC2)C1=O)NCc1ccccc1 | 3668 | 1.7 | 0.1 | -5.2 | -0.2
NS(=O)(=O)c1ccc(CCNC(=O)C2CC(=O)N(Cc3ccccc3Cl)C2)cc1 (stereo unspecified) | 4205 | -7.5 | -0.6 | -5.4 | i
COc1ccc(CNC(=O)CN(C)S(=O)(=O)c2ccccc2)cc1 | 4634 | -6.5 | -0.2 | -1.4 | 0.0
COc1ccc(N(C(=O)c2ccco2)C(C(=O)NC2CCCC2)c2ccc(N3CCOCC3)cc2)c(OC)c1 (stereo unspecified) | 2677 | -5.8 | 3.0 | 12.7 | -3.1
Cc1nc(-c2ccccc2)sc1C(=O)O | 4649 | 0.1 | 0.1 | 2.4 | i
Cc1c(Cl)cccc1NC(=O)COc1ccc(S(=O)(=O)N2CCOCC2)cc1 | 16522* | -2.0 | -0.2 | 0.8 | -0.2
COC(=O)C(C)Oc1ccc(Oc2nc(Cl)ccc2Cl)cc1 (stereo unspecified) | 4271 | 1.0 | 0.4 | -3.3 | -0.3
Cn1nnnc1SCc1ccccc1F | 22071* | -1.1 | -0.5 | -1.1 | -3.0
COc1ccc(NC(=O)COC(=O)CN2C(=O)c3ccccc3C2=O)cc1 | nt | nt | nt | nt | -0.5
O=C(/C=C/c1cccc(Cl)c1)NCc1cccs1 | 21424* | 0.4 | -5.7 | -8.8 | i
CCSc1nnc(NC(=O)C(C(F)(F)F)C(F)(F)F)s1 | 23475* | -1.4 | -0.9 | -2.1 | -5.3
O=C(CCn1cccn1)N1CCCC(N2CCN(c3cccc(Cl)c3)CC2)C1 (stereo unspecified) | 5288 | 0.0 | 2.5 | 4.0 | -0.5
Fc1cccc(C2NC(=S)NC3=C2N2CCC3CC2)c1 (stereo unspecified) | 17015* | -3.9 | -2.3 | -3.2 | 1.3
O=C1CSC(c2cccc([N+](=O)[O-])c2)N1CCc1ccccc1 (stereo unspecified) | 3978 | -0.3 | -2.9 | ? | -0.3
C=CCSc1nc(C)cc(/C=C\c2ccccc2)c1C#N | 21811* | -0.1 | ? | -10.0 | i
COc1cc(C(=O)Nc2cc(-c3ccccc3)[nH]n2)cc(OC)c1OC | 20197* | -15.4 | ? | 1.1 | i
NS(=O)(=O)c1cccc(NC(=O)CSc2nnc3n2CCCCC3)c1 | 3857 | 3.7 | 0.0 | -6.0 | 0.7
CCCC1=C(C(=O)OCC)C(c2cccs2)C(C#N)=C(N)O1 (stereo unspecified) | 22890* | -0.4 | 0.1 | -1.3 | -2.5
O=C(Cn1nc(C(F)(F)F)c2c1CCCC2)Nc1ccc2c(c1)OCO2 | 21133* | -4.1 | -1.2 | -3.5 | i
O=C(CNS(=O)(=O)c1ccc2ccccc2c1)OCC(=O)c1ccc(Br)s1 | 18275* | -1.7 | 4.6 | 7.0 | -0.2
SMILES | Bead autofluor | Anthrax LF prot | BoNT-A LC inh2 | BoNT F protease | Vc quorum ag
COc1ccc(OC)c(S(=O)(=O)N2CCCC(C(=O)N3CCCCCC3)C2)c1 (stereo unspecified) | 5913 | -0.5 | 0.2 | 8.6 | -2.9
COc1ccccc1OCC(=O)Nc1cc(S(=O)(=O)N2CCOCC2)ccc1N1CCCCC1 | 3783 | 2.9 | -0.1 | -4.5 | -1.2
Cc1cc(NC(=O)CSc2nc3ccsc3c(=O)n2NC(=O)c2ccccc2)no1 | 10892 | 1.0 | 0.1 | 2.7 | -0.3
c1ccc2cc(OCCOCCOc3ccc4ccccc4c3)ccc2c1 | 3258 | -4.9 | 0.3 | 0.3 | i
CCc1c(C#N)c(N)nc(SCC(=O)OCc2ccccc2)c1C#N | 17979* | -6.5 | -3.1 | -6.3 | -11.4
CCOC(=O)c1ccc(CSc2ncn[nH]2)o1 | 4397 | -11.4 | -0.4 | -6.7 | -0.3
COc1ccc(CCN(C)C(=O)CSc2nccn2C)cc1OC | 19523* | -0.6 | ? | 1.9 | -2.9
COc1ccc(NC(=O)CSc2n[nH]c(N)n2)c([N+](=O)[O-])c1 | 23423* | -1.2 | -0.5 | 1.4 | -0.2
Cc1cc2cc(CNC(=S)Nc3ccc(OC(F)F)cc3)ccc2n1C | 1428 | -110.8 | 66.1* | -125.8 | -0.2
COC(=O)C[C@H]1c2cc(F)ccc2S(=O)(=O)N1Cc1ccccc1 | 3962 | -5.1 | -0.5 | 2.4 | i
CCOc1ccc(C2=NNC(c3cccs3)=Nc3ccc(OC)cc32)cc1 | 4099 | 2.2 | -0.1 | -4.3 | 3.7
CC(=O)O[C@H]1[C@H](C)OC=C[C@@H]1OC(C)=O | 3985 | 1.7 | -0.1 | 2.9 | i
CCN(CC)C(=O)Oc1ccc2ccccc2c1Cl | 2249 | -0.4 | 0.2 | -7.2 | -0.6
CSc1nsc(SCC(=O)Nc2cccc(NC(C)=O)c2)n1 | 3942 | -13.4 | 0.1 | -2.2 | i
O=C(COc1ccccc1)NC(Cc1c[nH]c2ccccc12)C(=O)O (stereo unspecified) | 16391* | -5.1 | 0.5 | 0.5 | -5.6
Cc1cc(C)c(S(=O)(=O)N2CCN=C2c2ccccc2)cc1C | 22172* | -2.4 | -1.0 | -4.0 | -1.0
COc1cc(CN2CCCCCC2)cc([N+](=O)[O-])c1O | 4743 | -5.9 | -4.9 | -8.2 | 0.3
CCOC(=O)C1CCN(c2c(NCCCN(CC)c3ccccc3)c(=O)c2=O)CC1 | 21430* | 0.5 | ? | -1.0 | 2.7
CCOc1ccc(-c2cc(CCCC(=O)NCCc3ccc(OC)c(OC)c3OC)no2)cc1 | 22608* | -1.7 | 0.5 | -0.8 | -0.3
O=S(=O)(c1ccccc1)N1CCN(C(=S)NC2CCCC2)CC1 | 4430 | 2.3 | -1.0 | -2.0 | -2.3
Cc1ccc(S(=O)(=O)N2CCN(C(=O)CN3CCCSc4ccccc43)CC2)cc1 | 4147 | -8.6 | -0.5 | -4.1 | -7.1
C/C(Cc1ccccc1)=N\NC(=O)CNC(=O)c1ccc(Cl)cc1Cl | 3625 | ? | 5.8 | 36.4* | -0.6
COC(=O)Cc1c(C)nc2nc(NCc3cccc([N+](=O)[O-])c3)[nH]n2c1=O | 19811* | -1.9 | 2.2 | 1.5 | -0.2
CCOc1ccc(N(CC(=O)Nc2ccc(OC)cc2)S(=O)(=O)c2c(C)noc2C)cc1 | 4033 | -15.7 | 0.2 | -2.7 | -0.5
O=C(O)CNS(=O)(=O)c1cccc2nsnc12 | 22948* | 3.5 | 1.7 | -0.3 | i
Cn1cnnc1SC1CCCCC1NS(=O)(=O)c1ccc(Cl)cc1 (stereo unspecified) | 10149 | 2.3 | 0.2 | -2.5 | -0.6
CC(=O)c1ccc(NC(=O)C(C)Sc2nnnn2C)cc1 (stereo unspecified) | 23749* | 0.2 | -4.2 | -5.5 | -0.2
Cc1ccc(NC(=O)c2cc(C)on2)cc1 | 20978* | 0.7 | 5.5 | 4.4 | i

From PubChem BioAssay
